The structures appear in SMILES notation. Compounds without any hit were thinned out: in the full panel of roughly 83,000, 20% have a hit.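 Values shown are percent growth following 48 h exposure of cells in 96-well plates to a single concentration of compound; below 10 was considered active.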 Unmarked numbers belong to inactive results. Calls of active or inactive are those of the source.

We go through 8 compounds from PubChem BioAssay (NCI).

Some test systems named below: HT29 colon; SNB-75 CNS; SNB-19 CNS; U251 CNS; PC-3 prostate; SK-MEL-5 melanoma; UACC-62 melanoma; LOX IMVI melanoma; SK-MEL-28 melanoma; SK-MEL-2 melanoma; SN12C renal; UO-31 renal; TK-10 renal; ACHN renal; A498 renal; CCRF-CEM leukemia; MOLT-4 leukemia; CAKI-1 renal; SR leukemia.
What all share (assay): NCI-60 one-dose screen, 48 h (100 = growth as untreated, 0 = no growth, -100 = all killed)
Holding throughout (settings): 10 µM

With `CC1(C)N=C(N)N=C(N)N1c1ccc(CCc2ccccc2)c(Cl)c1`, the growth with HT29 colon was 1.41% (active); in the test with SNB-75 CNS, 35.8%; with SNB-19 CNS it was 31.6%; with U251 CNS it was 13.2%; with PC-3 prostate, 18.7%; with SK-MEL-5 melanoma, 0.745% (active). Further, the growth with UACC-62 melanoma was 23%; in the test on LOX IMVI melanoma it was 12.6%; in the test on SK-MEL-28 melanoma it was 30.3%; in the test with SK-MEL-2 melanoma, 34.9%; in the test on SN12C renal, 18.9%; in the test on UO-31 renal, 87.9%. The growth was 21% in the test with TK-10 renal; 28.7% with ACHN renal; 40.9% in the test with A498 renal; 19.8% with CCRF-CEM leukemia; 20.2% with MOLT-4 leukemia.

Turning to `Cc1cc(=O)n2nnc3c4ccccc4ccc3n12`, the growth with HT29 colon is 85.4%; in the test on SNB-75 CNS, 102%; in the test on SNB-19 CNS, 94.9%; in the test with U251 CNS it was 97%; in the test on PC-3 prostate, 62.5%; in the test with SK-MEL-5 melanoma it was 88.5%. Besides, the growth in the test with UACC-62 melanoma was 79.9%; with LOX IMVI melanoma, 89.3%; with SK-MEL-28 melanoma it was 98.2%; in the test on SK-MEL-2 melanoma it was 113%; in the test with SN12C renal, 37.2%; with UO-31 renal it was 46.8%. The growth in the test on TK-10 renal is 74.1%; in the test with ACHN renal it was 78.1%; in the test with CAKI-1 renal, 67.8%; in the test on A498 renal, 108%; in the test on CCRF-CEM leukemia it was 23.4%; in the test with SR leukemia it was 9.54% (active).

Regarding `N#CCCN1C/C(=C/c2ccc(Cl)cc2)C(=O)/C(=C/c2ccc(Cl)cc2)C1`, the growth is -36.1% (active) in the test with HT29 colon; 11.6% in the test with SNB-75 CNS; -28% (active) with SNB-19 CNS; -95.3% (active) in the test with U251 CNS; -39.6% (active) with PC-3 prostate; -60.6% (active) in the test with SK-MEL-5 melanoma. The growth is -66.1% (active) in the test on UACC-62 melanoma; -80.4% (active) in the test with LOX IMVI melanoma; -61.4% (active) in the test on SK-MEL-28 melanoma; 19% in the test on SK-MEL-2 melanoma; -74.8% (active) with SN12C renal; -95.5% (active) in the test with UO-31 renal. In addition, the growth in the test with TK-10 renal is -40.9% (active); in the test on ACHN renal it was -70.7% (active); in the test with CAKI-1 renal, -9.22% (active); in the test with A498 renal it was -68.4% (active); in the test on CCRF-CEM leukemia, -3.01% (active); in the test with MOLT-4 leukemia, -11.7% (active). In addition, the growth in the test on SR leukemia is -17.5% (active).

`Nc1c(C(=O)Nc2ccccc2Cl)sc2nc3c(cc12)C(=O)CCC3`: the growth was 40.2% in the test with HT29 colon; 52.4% in the test on SNB-75 CNS; 51.1% with SNB-19 CNS; 73.3% in the test on U251 CNS; 37.1% with PC-3 prostate; 32.5% in the test on SK-MEL-5 melanoma. Moreover, the growth in the test with UACC-62 melanoma was 47.1%; with LOX IMVI melanoma, 55%; in the test with SK-MEL-28 melanoma, 57.7%; in the test with SK-MEL-2 melanoma it was 35.4%; in the test with SN12C renal, 56.7%; in the test on UO-31 renal, 68.9%. Also, the growth in the test with TK-10 renal is 64.3%; with ACHN renal it was 57.1%; with CAKI-1 renal, 20.7%; in the test on A498 renal, -10.9% (active); in the test with CCRF-CEM leukemia, 19.4%; with MOLT-4 leukemia, 86.8%. The growth in the test on SR leukemia is 42.3%.

As to `Cc1cc(Cc2cc(C)c(O)c(C)c2)cc(C)c1O`, the growth in the test on HT29 colon is 88.1%; with SNB-75 CNS, 48%; with SNB-19 CNS it was 66.6%; in the test with U251 CNS it was 49.6%; with PC-3 prostate, 75.1%; in the test with SK-MEL-5 melanoma it was 38.9%. The growth was 53.2% in the test on UACC-62 melanoma; 43.5% in the test on LOX IMVI melanoma; 70% with SK-MEL-28 melanoma; 6.12% (active) in the test on SK-MEL-2 melanoma; 65.3% in the test with SN12C renal; 61.2% in the test with UO-31 renal. The growth is 77.5% in the test on TK-10 renal; 72.1% with ACHN renal; 42.8% in the test with CAKI-1 renal; 97.5% with A498 renal; 22.8% in the test on MOLT-4 leukemia; 25.1% with SR leukemia.

Turning to `COc1ccc(/C=C2/CN(C(=O)c3ccc(C)cc3)C/C(=C\c3ccc(OC)cc3)C2=O)cc1`, the growth is 32.9% in the test on HT29 colon; 82.7% with SNB-75 CNS; 98.5% in the test with SNB-19 CNS; 89.4% in the test on U251 CNS; 68.6% in the test with PC-3 prostate; 89.1% in the test on SK-MEL-5 melanoma. In addition, the growth with UACC-62 melanoma was 86.4%; in the test with LOX IMVI melanoma, 42.1%; in the test with SK-MEL-28 melanoma, 116%; with SK-MEL-2 melanoma, 95.1%; in the test on SN12C renal, 90.7%; in the test with UO-31 renal, 58.5%. Besides, the growth was 113% in the test with TK-10 renal; 92% in the test on ACHN renal; 85.2% in the test on CAKI-1 renal; 89.4% in the test with A498 renal; 71.3% in the test with CCRF-CEM leukemia; 69.3% in the test on MOLT-4 leukemia. In addition, the growth in the test with SR leukemia is 12.8%.

Take `C[C@]12CC[C@@H]3c4ccc(O)cc4C[C@@H](O)[C@H]3[C@@H]1CC[C@@H]2O`: the growth in the test with HT29 colon is 102%; in the test with SNB-75 CNS, 87.8%; in the test on SNB-19 CNS, 108%; with U251 CNS, 96.1%; with PC-3 prostate, 90.2%; in the test on SK-MEL-5 melanoma, 96%. For the same compound, the growth in the test on UACC-62 melanoma is 97.1%; in the test with LOX IMVI melanoma, 97.3%; with SK-MEL-28 melanoma it was 117%; with SK-MEL-2 melanoma, 110%; with SN12C renal it was 100%; with UO-31 renal, 86.5%. The growth with TK-10 renal was 111%; with ACHN renal, 105%; in the test on CAKI-1 renal, 87.6%; in the test on A498 renal it was 79.6%; in the test with CCRF-CEM leukemia it was 103%; in the test on MOLT-4 leukemia, 109%. For the same compound, the growth in the test with SR leukemia is 91.4%.

Take `COc1ccc(C2=Nc3c(C)nn(-c4ccccc4)c3NC(c3ccc(Oc4ccnc5cc(Cl)ccc45)c(OC)c3)C2)cc1` (stereo not drawn): the growth in the test with HT29 colon is 56.2%; in the test with SNB-75 CNS it was 62.3%; in the test with SNB-19 CNS it was 78.6%; in the test on U251 CNS, 86.7%; in the test on PC-3 prostate, 54.8%; with SK-MEL-5 melanoma it was 89.4%. For the same compound, the growth in the test with UACC-62 melanoma is 75.9%; with LOX IMVI melanoma it was 89.3%; with SK-MEL-28 melanoma, 95.1%; in the test on SK-MEL-2 melanoma, 90.9%; with SN12C renal, 72.5%; in the test with UO-31 renal, 53%. Besides, the growth was 129% in the test with TK-10 renal; 76.4% with ACHN renal; 70.8% in the test on CAKI-1 renal; 54.2% with A498 renal; 71.2% with CCRF-CEM leukemia; 51.4% in the test on MOLT-4 leukemia. The growth in the test on SR leukemia was -0.699% (active).
